# Assay results published in PubChem BioAssay (EPA / NIEHS).
# The source holds several records for some structures; these can differ, active in one and inactive in another. Active and inactive are the calls of the source. How the source made its calls: active means hit-call score of the fitted dose curve at least 0.9, where 1 is the maximum; inactive means score below 0.9.
# Assay: BSK_3C_SRB: Viability Assessment in the BioMAP Diversity Plus: 3C Assay (AID 2283023);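 further: fitted both ways against DMSO so a hit may be signal rise or drop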
# Details: primary human endothelial cells (HUVEC)
# How it was run: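 Cells were dosed with chemical, cultured 24 h, fixed with 10% TCA, stained with 0.1% SRB and read at 560 nm. Human umbilical vein endothelium was used; DMSO served as negative control and baseline.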
Compound,outcome,AC50
Cc1cc(C)nc(NC(=O)NS(=O)(=O)c2ccccc2C(=O)OC2COC2)n1,inactive,–
O=C(O)CCCOc1ccc(Cl)cc1Cl,inactive,–
CCS(=O)(=O)c1cccnc1S(=O)(=O)NC(=O)Nc1nc(OC)cc(OC)n1,inactive,–
CNC(=O)CSP(=S)(OC)OC,inactive,–
CC(C)(C)C(O)C(Oc1ccc(Cl)cc1)n1cncn1 (stereo not given),inactive,–
O=C1c2ccccc2C(=O)N1SC(Cl)(Cl)Cl,inactive,–
O=C(O)C(F)(F)C(F)(F)C(F)(F)C(F)(F)C(F)(F)C(F)(F)C(F)(F)F,inactive,46.1 µM (active)
Oc1cc(Cl)ccc1Oc1ccc(Cl)cc1Cl,–,10.8 µM (active) [middle of 4 runs]
COP(=S)(OC)Oc1ccc([N+](=O)[O-])cc1,–,23 µM (active)
